High-throughput results (PubChem)
Lassa entry inh: Lassa virus entry inhibition | Lassa virus pseudotype entry inhibition, cell reporter | Potency, µM (titrated, usually from 37.9 µM), most hits filed as inhibitors | hit rate 1.2% among 300,000; calls by dose curve; tested in HEK293 cells; note: nearly all actives have a fitted effect of over 50% in size
VACV Venus inh: inhibitors of vaccinia virus (Venus reporter). Potency, µM (series often up to 36.5 µM), most hits filed as inhibitors. Vaccinia virus Venus reporter expression, fluorescence. hit rate 0.46% among 330,000; calls by dose curve; tested in A549 cells; note: nearly all actives have a fitted effect of over 30% in size
CHX counter: counter-screen for Shiga toxin inhibitors: cycloheximide protein synthesis inhibition. max response, %. hit rate 12% among 300,000. cell reporter, cycloheximide protein synthesis inhibition counterscreen; in the data active = max response mostly above about 13%, no sharp cut-off; inactive = mostly below about 14%; note: read at 38.3 µM for the half of the compounds with a filed dose
Marburg entry inh: inhibitors of Marburg virus binding or cell entry | AID 540276 | Marburg virus pseudotyped entry inhibition, cell reporter | hit rate 1.8% among 300,000 | Potency, µM (series often up to 37.8 µM), most hits filed as inhibitors; calls by dose curve; tested in HEK293 cells
Shiga toxin inh: Shiga toxin inhibition | AID 2315 | hit rate 9.2% among 290,000 | inhibition, % at 38.7 µM | Vero cells, Shiga toxin protein synthesis inhibition reporter; in the data active = inhibition mostly above about 28%, no sharp cut-off; inactive = mostly below about 43%
Vaccinia mCherry: vaccinia inhibition (mCherry reporter); Vaccinia virus mCherry reporter infection, fluorescence; Potency, µM (series often up to 36.5 µM), most hits filed as inhibitors; hit rate 0.63% among 310,000; calls by dose curve; tested in A549 cells; note: nearly all actives have a fitted effect of over 35% in size
Of the large screens only hits and unclear results are named; the others gave an inactive call; ! = a repeat was not active. The full list was thinned out, with hits kept by preference.

O=C(Nc1cccc(/C=C/c2ccccn2)c1)c1ccc(-n2cncn2)c([N+](=O)[O-])c1	Lassa entry inh inconclusive, VACV Venus inh inconclusive, Marburg entry inh inconclusive, Vaccinia mCherry 14.1µM (no result: CHX counter, Shiga toxin inh)
O=C(/C=C/c1ccc[nH]1)c1ccccc1	CHX counter 36.6, Shiga toxin inh 68.1
Nc1nc(N)nc(-c2cccc(Cl)c2Cl)n1	none (no result: Lassa entry inh, CHX counter, Marburg entry inh, Shiga toxin inh)
C=CCNC(=O)c1ccc2c3n(nc2c1)-c1ccccc1CO3	CHX counter 27, Shiga toxin inh 46 (no result: Lassa entry inh, Marburg entry inh)
O=C(COC(=O)c1ccc(N2CCOCC2)c([N+](=O)[O-])c1)Nc1ccc2c(c1)OCO2	none
CC(C)Oc1ccccc1C1Nc2ccccc2C(=O)N1c1ccc2c(c1)OCCO2 (configuration not stated)	Lassa entry inh inconclusive, CHX counter 54.0, Marburg entry inh inconclusive, Shiga toxin inh 71.1 (no result: Vaccinia mCherry)
CN1/C(=C\C(=S)NC(=O)c2ccccc2Cl)C(C)(C)c2ccccc21	Marburg entry inh inconclusive
Brc1ccc(C=C2C=c3ccccc3=C2)cc1	none (no result: Lassa entry inh, CHX counter, Marburg entry inh, Shiga toxin inh)
O=C(O)c1ccc(N2C(=O)c3ccc(C(=O)c4cccc([N+](=O)[O-])c4)cc3C2=O)cc1	none (no result: Lassa entry inh, Marburg entry inh)
C/C(=N\Nc1nccnc1Cl)c1ccc(Br)cc1	CHX counter 30, Shiga toxin inh 78 (no result: Lassa entry inh, VACV Venus inh, Marburg entry inh, Vaccinia mCherry)
Cc1nc(NC(=O)c2ccccc2)sc1C1(C)CC(c2ccccc2F)=NO1 (configuration not stated)	CHX counter 43, Shiga toxin inh 60 (no result: Lassa entry inh, Marburg entry inh)
CCCCCCCCN1C(=O)[C@H](CC(=O)NCc2ccc(C)o2)C[C@@]2(C(=O)OCC)CCC=C12	VACV Venus inh inconclusive (no result: Lassa entry inh, CHX counter, Marburg entry inh, Shiga toxin inh)
CC(C)(C)c1ccc(C(=O)NC(=S)NNC(=O)c2cccs2)cc1	Lassa entry inh inconclusive, VACV Venus inh inconclusive, Marburg entry inh inconclusive
CCc1ccc(/C=C2/SC(=S)N(CCC(=O)NCCCN3CCOCC3)C2=O)cc1	CHX counter 48.2, Shiga toxin inh 90.6, Vaccinia mCherry inconclusive
O=C(Nc1ccc(N2CCCCC2)c(Cl)c1)c1cccnc1	Lassa entry inh 0.89µM, Marburg entry inh 1µM, Shiga toxin inh 96, Vaccinia mCherry 13µM
Cc1ccc(NC(=O)NCCCc2ccccc2)cc1	CHX counter 35.3, Shiga toxin inh 83.1
Fc1ccc2nc(C3CCN(Cc4nc(CC5CC5)no4)CC3)[nH]c2c1	CHX counter 15
O=C(NCCc1nnc2n1CCN(Cc1ccc(F)cc1)CC2)c1ccc(F)cc1	none (no result: Lassa entry inh, CHX counter, Marburg entry inh, Shiga toxin inh)
CC(C)CC(NC(=O)NC(CCC(=O)O)C(=O)O)C(=O)O (configuration not stated)	none (no result: Lassa entry inh, VACV Venus inh, Marburg entry inh, Vaccinia mCherry)
OCc1cccc(-c2csc(C(O)c3ccccc3)n2)c1 (configuration not stated)	Vaccinia mCherry inconclusive (no result: Lassa entry inh, CHX counter, Marburg entry inh, Shiga toxin inh)
CC(O)C(=O)N/N=C/c1ccccc1C(=O)O (configuration not stated)	none
O=C(CSc1nc2ccccc2n1S(=O)(=O)c1ccccc1)N1CCCC1	CHX counter 13, Shiga toxin inh 48
Fc1ccc(Nc2nc(N3CCOCC3)c3ccccc3n2)cc1	Lassa entry inh inconclusive, Marburg entry inh 16µM (no result: Vaccinia mCherry)
COc1ccccc1/C=C/C=N/N1CCN(Cc2ccccc2)CC1	CHX counter 13
C/C(=N\OCC(=O)Nn1c(C)nc2ccccc2c1=O)c1ccccc1	none
CN1CCN(c2ccc(NC(=O)COc3ccccc3[N+](=O)[O-])cc2)CC1	Marburg entry inh inconclusive
N#Cc1ccc(C(=O)Nc2nnc(-c3ccco3)o2)cc1	Marburg entry inh inconclusive
CCOc1ccc(OCCCC(=O)Nc2nc3ccccc3[nH]2)cc1	none (no result: Lassa entry inh)
COC(=O)c1cc(C#N)c(N(C)Cc2ccccc2)nc1C	CHX counter 30
COc1ccc(C(=O)NC(=S)NCc2ccccc2)cc1	none
c1ccc(-c2noc(C3CCCCC3)n2)nc1	Lassa entry inh inconclusive, CHX counter 31.6, Shiga toxin inh 66.0
COc1cc2c(cc1OC)C1O[C@](CCCCN3C(=O)c4ccccc4C3=O)(C2)Oc2cc(C)n(Cc3ccccc3)c(=O)c21	none (no result: Lassa entry inh, VACV Venus inh, Vaccinia mCherry)
COC(=O)C(Sc1nc(C)cc(C)c1C#N)c1ccccc1 (configuration not stated)	none
Nc1ccc2oc(-c3ccc4nc[nH]c4c3)nc2c1	Lassa entry inh 16µM, CHX counter 16, Marburg entry inh inconclusive (no result: VACV Venus inh, Vaccinia mCherry)
COc1ccc(Nc2oc(/C=C/c3ccc(F)cc3)nc2C#N)cc1	none (no result: CHX counter, Shiga toxin inh)
OCCN(CCO)c1ccc(C(c2ccccc2Cl)c2ccc(N(CCO)CCO)cc2Cl)c(Cl)c1	Lassa entry inh 11µM, VACV Venus inh inconclusive, Vaccinia mCherry inconclusive
O=C(c1cc(COc2ccc3ncccc3c2)on1)N1CCCC1	CHX counter 32.9, Marburg entry inh inconclusive, Shiga toxin inh 39.6
FC(F)(F)c1nnc(-c2ccccc2)nc1Sc1ccccc1	Marburg entry inh inconclusive
Cc1cc(C(=O)O)ccc1NCc1cccnc1	none
COc1ccc(F)cc1S(=O)(=O)Nc1ccc2c(c1)CCCN2C(=O)c1cccs1	none (no result: CHX counter, Marburg entry inh, Shiga toxin inh)
Cc1cccc(C(=O)n2c(=S)nc3ccccn32)c1	Lassa entry inh inconclusive, VACV Venus inh inconclusive, CHX counter 29.3, Shiga toxin inh 83.1
NC(=O)CSc1nc(N)c2c3c(sc2n1)CCCCC3	CHX counter 21 (no result: VACV Venus inh, Vaccinia mCherry)
O=C1c2ccccc2C(=O)c2cc(NC(=O)C3CC3)ccc21	CHX counter 20, Marburg entry inh inconclusive, Shiga toxin inh 33
CCN(CC)c1ccc(NC2=C(Cl)C(=O)c3ccccc3C2=O)cc1	Lassa entry inh 5.62µM, VACV Venus inh inconclusive, CHX counter 59.7, Marburg entry inh 3.98µM, Shiga toxin inh 128.3, Vaccinia mCherry inconclusive
COc1cccc(/C=C2/CCC(CN(C)C)C2=O)c1 (configuration not stated)	Lassa entry inh 13µM, Marburg entry inh 11µM (no result: CHX counter, Shiga toxin inh)
CCOC(=O)N1CCN(S(=O)(=O)c2ccc(C(=O)N(CCCN(C)C)c3nc4ccc(CC)cc4s3)cc2)CC1	CHX counter 17, Marburg entry inh inconclusive
O=C(CCl)NCCNC(=O)c1cc(OCC(F)(F)F)ccc1OCC(F)(F)F	VACV Venus inh 2µM, Marburg entry inh inconclusive, Vaccinia mCherry 2µM
COCCN(C(=O)COC(=O)C1CC(=O)N(c2ccc(C)cc2)C1)c1c(N)n(Cc2ccccc2)c(=O)[nH]c1=O (configuration not stated)	none (no result: Lassa entry inh, CHX counter, Marburg entry inh, Shiga toxin inh)
CCOc1ccc(NC(=O)COC(=O)COc2cccc3c2OC(C)(C)C3)cc1	none
c1ccc2[nH]c(NCCCc3cnc[nH]3)nc2c1	none (no result: Lassa entry inh, VACV Venus inh, Marburg entry inh, Vaccinia mCherry)
C=CCNC(=O)/C(C#N)=C/c1c(C)nn(-c2ccccc2)c1Cl	Marburg entry inh 7.94µM
COc1ccc2cc1Oc1ccc(cc1)CC1c3cc(c(OC)cc3CCN1C)Oc1c(OC)c(OC)c(OC)c3c1C(C2)N(C)CC3 (configuration not stated)	none (no result: Lassa entry inh, VACV Venus inh, Marburg entry inh, Vaccinia mCherry)
